# Source: PubChem BioAssay AID1159580 (chemical genetic matrix, 2015)
# Screen size: about 5,500 compounds; about 2,000 (36%) were called active. About 18% were inconclusive and are not listed. This is one part of the list. Values without a mark were called inactive. Cut-off read from the data, not from the text of the source: active = normalized growth mostly below about 0.91 (no sharp cut-off); inconclusive = no clear call, values can overlap the other calls; inactive = mostly above about 0.92.
# Assay: chemical genetic growth profiling, strain panel (AID 1159580);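 note: tested at 20 µM; growth read once vehicle control cultures reached saturation at 30 °C; 1 = growth at the plate median or of vehicle wells; lower values mean less growth of the strain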
# Conditions: S. cerevisiae deletion strains, growth OD
# [1] = locus YDL101C, strain DUN1, stronger effect = lower value
# [2] = locus YHR030C, strain SLT2, stronger effect = lower value
compound,measurement,setting,value
O=C(NCCSCc1ccco1)c1ccc(Cl)cc1,normalized growth,"locus YAL013W, strain DEP1, stronger effect = lower value",0.976
same,normalized growth,"locus YBR229C, strain ROT2, stronger effect = lower value",0.991
same,normalized growth,[1],0.976
same,normalized growth,"locus YDR150W, strain NUM1, stronger effect = lower value",0.815
same,normalized growth,"locus YEL061C, strain CIN8, stronger effect = lower value",0.994
same,normalized growth,"locus YGR078C, strain PAC10, stronger effect = lower value",0.989
same,normalized growth,[2],0.587 (active)
same,normalized growth,"locus YHR087W, strain rtc3, stronger effect = lower value",1
same,normalized growth,"locus YJL187C, strain SWE1, stronger effect = lower value",1
same,normalized growth,"locus YJR043C, strain POL32, stronger effect = lower value",0.975
same,normalized growth,"locus YJR075W, strain HOC1, stronger effect = lower value",1.05
same,normalized growth,"locus YKL190W, strain CNB1, stronger effect = lower value",1
same,normalized growth,"locus YLR039C, strain RIC1, stronger effect = lower value",1.31 [resistant] (active)
same,normalized growth,"locus YLR058C, strain SHM2 (second series), stronger effect = lower value",0.96
same,normalized growth,"locus YLR085C, strain ARP6, stronger effect = lower value",1
same,normalized growth,"locus YLR262C, strain YPT6, stronger effect = lower value",1.19 [resistant] (active)
same,normalized growth,"locus YML094W, strain GIM5, stronger effect = lower value",0.989
same,normalized growth,"locus YMR219W, strain ESC1, stronger effect = lower value",0.98
same,normalized growth,"locus YMR263W, strain SAP30, stronger effect = lower value",0.981
same,normalized growth,"locus YNL128W, strain TEP1, stronger effect = lower value",0.983
same,normalized growth,"locus YNL153C, strain GIM3, stronger effect = lower value",0.984
same,normalized growth,"locus YNL298W, strain CLA4 (second series), stronger effect = lower value",0.968
same,normalized growth,"locus YNL322C, strain KRE1, stronger effect = lower value",0.988
same,normalized growth,"locus YNR030W, strain Alg12, stronger effect = lower value",0.982
same,normalized growth,"locus YPL055C, strain LGE1, stronger effect = lower value",0.962
same,normalized growth,"locus YPL241C, strain CIN2, stronger effect = lower value",0.975
same,normalized growth,"locus YPR135W, strain CTF4, stronger effect = lower value",1.02
O=C(NCCSCc1cccc(C(F)(F)F)c1)c1ccc(Cl)cc1,normalized growth,"locus YAR019C, strain CDC15, stronger effect = lower value",0.968
same,normalized growth,"locus YBL105C, strain PKC1, stronger effect = lower value",0.965
same,normalized growth,"locus YBR135W, strain CKS1, stronger effect = lower value",0.953
same,normalized growth,"locus YBR136W, strain MEC1, stronger effect = lower value",0.979
same,normalized growth,"locus YBR160W, strain CDC28, stronger effect = lower value",0.964
same,normalized growth,"locus YDL017W, strain CDC7, stronger effect = lower value",0.971
same,normalized growth,"locus YDL028C, strain MPS1, stronger effect = lower value",0.947
same,normalized growth,[1],0.975
same,normalized growth,"locus YDL108W, strain KIN28, stronger effect = lower value",0.961
same,normalized growth,"locus YDL132W, strain cdc53, stronger effect = lower value",0.96
same,normalized growth,"locus YDL214C, strain PRR2, stronger effect = lower value",0.891
same,normalized growth,"locus YDR052C, strain DBF4, stronger effect = lower value",0.982
same,normalized growth,"locus YDR054C, strain cdc34, stronger effect = lower value",0.955
same,normalized growth,"locus YDR226W, strain ADK1, stronger effect = lower value",0.973
same,normalized growth,"locus YDR477W, strain SNF1, stronger effect = lower value",0.894
same,normalized growth,"locus YER123W, strain YCK3, stronger effect = lower value",0.851
same,normalized growth,"locus YER133W, strain GLC7, stronger effect = lower value",0.916
same,normalized growth,"locus YFL009W, strain cdc4, stronger effect = lower value",0.961
same,normalized growth,"locus YFL029C, strain CAK1, stronger effect = lower value",0.965
same,normalized growth,"locus YFR003C, strain YPI1, stronger effect = lower value",0.964
same,normalized growth,"locus YFR019W, strain FAB1, stronger effect = lower value",0.964
same,normalized growth,"locus YFR028C, strain CDC14, stronger effect = lower value",0.965
same,normalized growth,"locus YGR040W, strain KSS1, stronger effect = lower value",0.905
same,normalized growth,"locus YGR052W, strain FMP48, stronger effect = lower value",0.826
same,normalized growth,"locus YGR092W, strain DBF2, stronger effect = lower value",0.733
same,normalized growth,[2],0.614 (active)
same,normalized growth,"locus YHR079C, strain IRE1, stronger effect = lower value",0.72
same,normalized growth,"locus YHR082C, strain KSP1, stronger effect = lower value",0.871
same,normalized growth,"locus YHR205W, strain SCH9, stronger effect = lower value",0.738
same,normalized growth,"locus YIL147C, strain SLN1, stronger effect = lower value",0.97
same,normalized growth,"locus YJL095W, strain BCK1, stronger effect = lower value",0.743
same,normalized growth,"locus YJL128C, strain PBS2, stronger effect = lower value",0.887
same,normalized growth,"locus YJL157C, strain FAR1, stronger effect = lower value",0.918
same,normalized growth,"locus YJR016C, strain ILV3, stronger effect = lower value",0.959
same,normalized growth,"locus YJR066W, strain TOR1 (second series), stronger effect = lower value",0.897
same,normalized growth,"locus YJR066W, strain TOR1, stronger effect = lower value",0.769
same,normalized growth,"locus YKL048C, strain ELM1, stronger effect = lower value",0.963
same,normalized growth,"locus YKL067W, strain YNK1, stronger effect = lower value",0.864
same,normalized growth,"locus YKL101W, strain HSL1, stronger effect = lower value",0.917
same,normalized growth,"locus YKL193C, strain SDS22, stronger effect = lower value",0.962
same,normalized growth,"locus YKL203C, strain TOR2, stronger effect = lower value",0.988
same,normalized growth,"locus YLR113W, strain HOG1, stronger effect = lower value",0.736 (active)
same,normalized growth,"locus YLR133W, strain CKI1, stronger effect = lower value",0.902
same,normalized growth,"locus YLR403W, strain SFP1, stronger effect = lower value",0.896
same,normalized growth,"locus YML070W, strain DAK1, stronger effect = lower value",0.903
same,normalized growth,"locus YMR001C, strain CDC5, stronger effect = lower value",0.963
same,normalized growth,"locus YMR205C, strain PFK2 (second series), stronger effect = lower value",0.885
same,normalized growth,"locus YMR277W, strain FCP1, stronger effect = lower value",0.951
same,normalized growth,"locus YNL006W, strain LST8, stronger effect = lower value",0.967
same,normalized growth,"locus YNL020C, strain ARK1, stronger effect = lower value",0.896
same,normalized growth,"locus YNL161W, strain CBK1, stronger effect = lower value",0.973
same,normalized growth,"locus YNL183C, strain NPR1, stronger effect = lower value",0.819
same,normalized growth,"locus YNL207W, strain RIO2, stronger effect = lower value",0.969
same,normalized growth,"locus YNL222W, strain SSU72, stronger effect = lower value",0.965
same,normalized growth,"locus YNL307C, strain MCK1 (second series), stronger effect = lower value",0.86
same,normalized growth,"locus YOL078W, strain AVO1, stronger effect = lower value",0.963
same,normalized growth,"locus YOL136C, strain PFK27, stronger effect = lower value",0.896
same,normalized growth,"locus YOR061W, strain CKA2, stronger effect = lower value",0.849
same,normalized growth,"locus YOR119C, strain RIO1, stronger effect = lower value",0.916
same,normalized growth,"locus YOR231W, strain MKK1, stronger effect = lower value",0.764
same,normalized growth,"locus YOR329C, strain SCD5, stronger effect = lower value",0.965
same,normalized growth,"locus YPL031C, strain PHO85, stronger effect = lower value",0.892
same,normalized growth,"locus YPL153C, strain RAD53, stronger effect = lower value",0.892
same,normalized growth,"locus YPL204W, strain HRR25, stronger effect = lower value",0.886
same,normalized growth,"locus YPL209C, strain IPL1, stronger effect = lower value",0.968
same,normalized growth,"locus YPL256C, strain CLN2, stronger effect = lower value",0.797 (active)
same,normalized growth,"locus YPR025C, strain CCL1, stronger effect = lower value",0.957
same,normalized growth,"locus YPR106W, strain ISR1, stronger effect = lower value",0.947
same,normalized growth,"locus YPR111W, strain DBF20, stronger effect = lower value",0.93
same,normalized growth,"strain NNK1, stronger effect = lower value",0.954
same,normalized growth,"strain TSCII, stronger effect = lower value",0.959
